Tb PYK inh: inhibitors of Trypanosoma brucei pyruvate kinase | Q57TT1 | 0.12% of 410,000 active | Potency, µM (titrated, usually from 76.8 µM), for the others: at the highest dose activity, negative = inhibition, usual class: inhibitors | TbPYK enzyme, Kinase-Glo Plus ATP luminescence, 45 min; also: potency is read from the fitted curve at half-maximal effect; % is scaled to controls: 0 for no effect and ±100 for the full control effect; nearly all actives have a fitted effect of over 50% in size
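T. brucei PYK with substrate was exposed to pin-transferred compounds across a concentration series, then started with 130 uM ADP (final). After 45 min at room temperature, Kinase-Glo Plus luminescence was read, normalized and curve-fitted.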
Sm TGR inh: S. mansoni TGR enzyme inhibition. Q962Y6. purified TGR, DTNB reduction, TNB absorbance 405 nm. Potency, µM (series often up to 114 µM), for inactives: at the highest dose activity change, negative = inhibition, hits mostly inhibitors. 3% of 360,000 active. AID 485364; also: potency is read from the fitted curve at half-maximal effect; % is scaled to controls: 0 for no effect and ±100 for the full control effect; nearly all actives have a fitted effect of over 60% in size
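TGR 20 nM + NADPH 100 uM (dispensed conc.), cpd preinc 15 min RT; start with NADPH (500 uM addition) then DTNB (15 mM addition). Kinetic TNB absorbance, 405 nm filter. Four-parameter Hill fit across titration.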
Cycloheximide cs: counter-screen hit for Shiga toxin inhibitors, cycloheximide; AID 2314; cell reporter, cycloheximide protein synthesis inhibition counterscreen; 12% of 300,000 active; max response, %; in the data active = max response mostly above about 13%, no sharp cut-off; inactive = mostly below about 14%; also: read at 38.3 µM for the half of the compounds with a filed dose; 0% is about no effect
FBPA Giardia inh: blocks Giardia fructose-bisphosphate aldolase activity. purified Giardia FBPA. A8B2U2. 0.71% of 290,000 active. Potency, µM (series often up to 59.6 µM), for the others: top-dose activity, negative = inhibition, actives largely listed as inhibitors; also: potency is read from the fitted curve at half-maximal effect; % is scaled to controls: 0 for no effect and ±100 for the full control effect; nearly all actives have a fitted effect of over 55% in size
Target sequence (A8B2U2 whole entry, looked up): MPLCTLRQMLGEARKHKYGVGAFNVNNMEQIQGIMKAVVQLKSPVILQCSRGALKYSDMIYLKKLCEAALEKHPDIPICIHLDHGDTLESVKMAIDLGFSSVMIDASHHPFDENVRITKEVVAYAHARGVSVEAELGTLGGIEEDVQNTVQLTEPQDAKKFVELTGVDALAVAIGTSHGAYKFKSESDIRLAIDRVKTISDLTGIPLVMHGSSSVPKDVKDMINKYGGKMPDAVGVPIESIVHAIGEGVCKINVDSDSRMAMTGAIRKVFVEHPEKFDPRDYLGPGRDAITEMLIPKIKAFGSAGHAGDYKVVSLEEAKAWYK
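40 nM FBPA preincubated 10 min at RT with compound (up to 57.5 uM final), then substrate plus GAPDH/TPI/NAD/arsenate coupling and diaphorase/resazurin added. Fluorescence read after 20 min at RT, 525/598 nm.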
LmPK inhibitor: LmPK (Leishmania mexicana) enzyme inhibition; 0.37% of 290,000 active; purified LmPK, Kinase-Glo ATP luminescence, 1 h; Potency, µM (titrated, usually from 57.5 µM), without a hit: at the highest dose activity change, negative = inhibition, hits mostly inhibitors; also: potency is read from the fitted curve at half-maximal effect; % is scaled to controls: 0 for no effect and ±100 for the full control effect
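qHTS format; LmPK 0.1 nM; substrates PEP 0.5 mM and ADP 0.1 mM. One-hour room-temperature incubation, then coupled luciferase luminescence; 0.5 nM enzyme wells mark activation.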
Shiga toxin inh: blocks Shiga toxin action in Vero cells; 9.2% of 290,000 active; inhibition, % at 38.7 µM; Vero cells, Shiga toxin protein synthesis inhibition reporter; in the data active = inhibition mostly above about 28%, no sharp cut-off; inactive = mostly below about 43%; also: 0% is about no effect
Starred values were filed as active, the others as inactive; ? = inconclusive; . = not tested or not shown; + = active, no number. This excerpt belongs to a sample that is enriched for hits. Unless noted, calls follow the shape of the dose curve; as a rule, active = well fitted curve in the direction sought with a large enough effect; inconclusive = small, poorly fitted or top-dose-only effect, or another doubt; inactive = no such curve, though single readings can be large; an effect the other way counts as inactive or inconclusive.

SMILES	Tb PYK inh	Sm TGR inh	Cycloheximide cs	FBPA Giardia inh	LmPK inhibitor	Shiga toxin inh
COc1ccc(/C(N)=N/OC(=O)C2CCCCC2)cc1	-8.1%	89.1µM*	42.8*	.	-4.3%	136.3*
Cc1ccn2cc(-c3ccc(NC(=O)c4ccco4)cc3)nc2c1	-5.6%	-7.2%	42.7*	-1.6%	-14.1%	+
CSCc1c(C(=O)Nc2ccc3c(c2)OCO3)oc2ccccc12	-7.5%	-2.0%	19.5*	-10.0%	2.7%	59.7*
CC1=NN(C(=O)c2ccc(C)cc2)C(O)(C(F)(F)OC(F)(F)F)C1 (stereo not drawn)	2.8%	34.0%	31.2*	0.9%	2.7%	71.8*
COc1ccc(/C=C/C(=O)Nc2cc(=O)n(C)c(=O)n2C)cc1	-1.4%	-5.3%	30.6*	4.2%	-2.5%	20.9
Cc1nnc(SCC(=O)NNC(=O)c2ccco2)s1	0.4%	-13.7%	.	.	.	.
N/C(=N\N=C\c1ccc(Cl)cc1)N/N=C/c1ccc(Cl)cc1	-5.0%	.	.	.	.	.
COc1cc(C)ccc1OCCSc1nc2ccc(NC(=O)c3ccco3)cc2s1	-8.1%	12.4%	.	.	.	.
CCOC(=O)c1c(NC(=O)CCN2C(=O)c3ccccc3C2=O)sc(C(=O)OC(C)C)c1C	-1.6%	-7.3%	0.8	-1.6%	2.8%	4.4
Cc1sc(NC(=O)C2CCCO2)c(C#N)c1C (stereo not drawn)	-7.0%	-8.1%	15.3*	-25.4%	-10.3%	23.2
COc1ccc(-c2cc(C(=O)O)[nH]n2)cc1OC	9.4%	7.6%	-1.1	3.0%	-0.3%	-3.6
COC(=O)c1ccc2c(=O)[nH]c(CSc3nc(C)cs3)nc2c1	-16.7%	-20.4%	27.6*	-4.6%	-21.3%	67.3*
O=C(N/N=C/c1cccc2ccccc12)c1cc2ccccc2o1	5.7%	1.9%	12.1	10.2%	1.6%	5.5
CCCCN(C)C(=O)c1ccc2c(c1)N(Cc1cccc(F)c1)C(=O)c1ccccc1S2	0.6%	7.4%	.	.	.	.
Cc1nnc(SCc2nnc(-c3cccs3)o2)n1Cc1ccccc1	0.7%	1.5%	3.7	14.1%	-7.4%	-22.1
CSc1ccccc1NC(=O)CN(C)C(=O)C1CC(=O)N(C(C)c2ccccc2)C1 (stereo not drawn)	-18.6%	-9.6%	.	.	.	.
CCCn1cc(S(=O)(=O)c2ccc(C)c(C)c2)c(=O)c2cc(F)c(N3CCC(C)CC3)cc21	-5.7%	-0.6%	.	.	.	.
Cc1ccc(CNC(=O)C2CC(c3ccccc3[N+](=O)[O-])=NO2)cc1 (stereo not drawn)	0.2%	18.1%	13.2*	2.0%	-0.5%	-2.3
CCOc1ccccc1NC(=O)c1ccc2c(c1)CCN2S(C)(=O)=O	-4.3%	-1.2%	.	.	.	.
CCCCOc1ccc(C(=O)N2CCN(CCc3ccncc3)CC2)cc1	0.7%	-24.4%	.	.	.	.
Clc1ccsc1-c1csc(-c2cccnc2)n1	2.9%	-4.3%	33.2*	0.2%	8.1%	35.1
CCC(=O)NNc1nc2c(F)cccc2s1	-4.8%	5.6%	-5.0	-1.7%	0.3%	-10.2
CCOc1ccc(C(=O)Nc2nnc(S(=O)(=O)Nc3ccccc3)s2)cc1	?	1.8%	.	.	.	.
COCCCNC(=O)/C(C#N)=C1\N=C(NC(=O)c2cccs2)c2ccccc21	-6.1%	0.2%	17.7*	-11.3%	6.1%	6.0
Cn1cc(C(=O)NCCc2ccc(Cl)cc2)c(=O)c2cc(S(=O)(=O)N3CCOCC3)ccc21	-6.6%	0.9%	.	.	.	.
COc1cccc(CNCCNC(=O)c2nonc2N)c1	2.6%	5.3%	-1.0	-0.8%	-11.4%	-7.8
Cc1cc(C)c2c(N)c(C(=O)NCC3CCCCC3)sc2n1	-16.0%	-18.7%	35.3*	-4.2%	2.5%	130.0*
CC(=O)Nc1ccc(C2NC(=O)CCC2[N+](=O)[O-])cc1 (stereo not drawn)	1.3%	-0.3%	-2.0	0.0%	1.1%	-5.4
CC(=O)Nc1ccc(SCCCC(=O)c2ccccc2)cc1	-5.0%	1.1%	29.3*	5.6%	-3.2%	72.1*
